M1 antag: human CHRM1 antagonism; CHO-K1 hM1, Fluo-8 calcium fluorescence, ACh EC80 antagonist; 360,000 compounds, 1.3% hits; P11229; inhibition, % at 3 µM; AID 588852;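 active = percent inhibition above its own plate's cutoff, namely the mean of that plate's compound wells plus 3 SD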;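 note: peak over basal fluorescence ratio during 140 s after agonist addition; 0% = ACh EC80 plus DMSO and 100% = DMSO alone without agonist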
Target sequence (P11229 whole entry, looked up): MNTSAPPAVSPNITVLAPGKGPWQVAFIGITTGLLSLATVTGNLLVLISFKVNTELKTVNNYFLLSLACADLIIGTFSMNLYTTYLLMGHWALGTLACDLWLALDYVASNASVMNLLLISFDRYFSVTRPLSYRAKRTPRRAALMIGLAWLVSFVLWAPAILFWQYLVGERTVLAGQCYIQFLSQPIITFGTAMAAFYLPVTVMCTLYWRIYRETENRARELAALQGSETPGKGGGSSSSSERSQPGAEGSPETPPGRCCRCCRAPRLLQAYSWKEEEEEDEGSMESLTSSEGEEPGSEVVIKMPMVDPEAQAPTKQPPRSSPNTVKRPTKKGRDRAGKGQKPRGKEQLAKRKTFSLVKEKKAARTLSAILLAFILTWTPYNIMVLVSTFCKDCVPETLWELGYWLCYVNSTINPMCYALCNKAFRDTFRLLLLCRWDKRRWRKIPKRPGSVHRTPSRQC
CHRM1 PAM: human CHRM1 positive allosteric modulation; P11229; AID 588819; CHO-K1 hM1, Fluo-8 calcium fluorescence, ACh EC20; 0% = ACh EC20, 100% = maximal ACh; activation, % at 3 µM; 360,000 compounds, 0.088% hits; in the data active = activation above about 19%, passing the limit was not always enough
CHO-K1 Ca PAM: nonselective activator or artifact in parental CHO-K1 calcium assay. AID 602247. ATP EC20, Fluo-8 calcium fluorescence; 0% at ATP EC20, 100% at ATP max. activation, % at 3 µM. 360,000 compounds, 0.02% hits;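 active = activation above the run cutoff, the mean activation of all test compounds plus 3 SD, cut at about 40% in these data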;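 note: peak over basal fluorescence ratio in a 140 s read after ATP addition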
M1 ag parental: M1 agonist counterscreen hit in parental CHO-K1 cells; Fluo-8 calcium fluorescence; scaled to maximal ATP response, vehicle zero; activation, % at 3 µM; 360,000 compounds, 0.48% hits; AID 602248; in the data active = activation above about 15%;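 note: untransfected CHO-K1 host cells lacking M1 receptor as counterscreen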
CHRM1 agonist: agonists of human M1 muscarinic receptor; CHO-K1 hM1, Fluo-8 calcium fluorescence, agonist mode; 0% DMSO, 100% acetylcholine EC100; activation, % at 3 µM; 360,000 compounds, 0.33% hits; AID 588814;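 active = activation above the run's mean compound activation plus 3 SD, cut at about 16% in these data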;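 note: peak over basal fluorescence ratio within a 140 s kinetic read after compound addition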
CHO-K1 Ca antag: counter-screen for M1 antagonists: effect in parental CHO-K1 cells; inhibition, % at 3 µM; 360,000 compounds, 0.6% hits; ATP-induced calcium, Fluo-8 fluorescence;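 active = inhibition above a per-plate cutoff, the plate's mean sample inhibition plus 3 SD, cut at about 24% in these data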;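 note: 0% = DMSO plus EC80 ATP and 100% = DMSO alone without ATP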
Starred values were filed as active, the others as inactive. The list is not random: actives were taken first. Their share in the collection is about 2.4%.

SMILES | M1 antag | CHRM1 PAM | CHO-K1 Ca PAM | M1 ag parental | CHRM1 agonist | CHO-K1 Ca antag
COc1cc(OC)c(OC)cc1CCC(C)NCCC(c1ccccc1)c1ccccc1 (stereo not given) | 73.7* | -35.0 | -4.3 | 5.1 | -8.7 | 14.3
CCN(CC)CCNC(=O)c1ccc(NC(=O)c2cn(-c3ccc(F)cc3)nc2-c2cccc(OC)c2)cc1 | 99.3* | -30.9 | 13.6 | 1.3 | -11.3 | -11.5
O=S(=O)(c1ccc(OC(F)(F)F)cc1)N1CCCC(N2CCOCC2)C1 (stereo not given) | 1.3 | -3.9 | -5.2 | 0.3 | -4.3 | 0.5
CC(C)NC(=O)N1CCN(c2ccncc2S(=O)(=O)N2CCOCC2)CC1 | -13.9 | -5.1 | 9.8 | 0.3 | -1.3 | -1.2
Cc1cc(C)cc(NC(=S)NCC2CCCO2)c1 (stereo not given) | 11.7* | -11.4 | -3.4 | 0.2 | -2.5 | 6.1
O=C(NNC(=O)c1ccc(-n2cncn2)c([N+](=O)[O-])c1)c1ccc(Cl)cc1 | -9.4 | 13.6 | -21.4 | -0.1 | 2.1 | 19.5
Cc1ccc(C(=O)N2C(=S)C(c3ccc(F)cc3)=NC23CCN(C)CC3)cc1 | 55.7* | -26.9 | -5.9 | 1.0 | -7.7 | 8.2
O=[N+]([O-])/C(C(=C(Cl)Cl)N1CCN(Cc2ccccc2)CC1)=C1\NCCN1Cc1ccc(Cl)nc1 | 42.9* | -33.2 | -2.0 | 1.3 | -13.4 | 3.0
COc1ccc(CCNC(=O)CSc2nc3scc(-c4ccccc4)c3c(=O)[nH]2)cc1 | 4.3 | -10.8 | 8.2 | 2.8 | -0.5 | -7.9
CC(=O)Nc1ccc(NC(=O)C(C)OC(=O)c2cccc(S(=O)(=O)N3CCCC3)c2)cc1 (stereo not given) | -2.0 | 0.6 | -4.9 | 0.7 | -5.2 | -7.9
CCN1CCN(CCNC(=O)c2ccc(/C=C3\Sc4ccccc4N(Cc4ccccc4F)C3=O)cc2)CC1 | 46.9* | -22.6 | 0.7 | 4.3 | -0.7 | -1.8
Cc1cc(C(=O)CSc2ncnc3ccccc23)c(C)n1C1CC1 | 6.9 | -6.6 | -0.9 | 8.5 | -0.6 | -5.4
O=C(CSc1ccc(S(=O)(=O)N2CCCCC2)cn1)Nc1ccccc1Br | 1.9 | -4.8 | -17.2 | 3.7 | -5.1 | -12.5
Cc1c(CC(=O)NCC(=O)NCC(=O)N[C@@H](Cc2ccccc2)C(=O)O)c(=O)oc2c(C)c(O)ccc12 | 2.9 | 2.8 | -11.6 | -0.2 | -3.2 | -6.4
OC(COCC1CC=CCC1)Cn1cnc2ccccc21 (stereo not given) | -12.2 | 23.7* | 12.0 | 1.3 | 1.8 | -8.0
COc1ccc(NS(=O)(=O)c2ccc(C(=O)N3CCCCCC3)cc2)cc1 | 12.9 | -15.1 | -9.7 | 18.1* | 23.3* | -4.5
O=C(Nc1ccccc1N1CCOCC1)c1ccc(Cl)c(S(=O)(=O)NCc2ccco2)c1 | -0.3 | -1.2 | 8.2 | 16.6* | -8.1 | 0.5
Cc1cc(C)cc(C(=O)OCC(=O)Nc2cccc(S(=O)(=O)NC3=NCCCCC3)c2)c1 | 2.9 | -1.1 | -11.8 | 1.6 | -4.6 | 24.5*
COc1ccc(Br)cc1/C(C)=N/NC1=NCCN1 | 79.4* | -14.4 | -4.4 | 6.4 | 68.2* | 8.9
Cc1[nH]c2ccccc2c1C(C[N+](=O)[O-])c1cccc(O)c1 (stereo not given) | 37.4* | -13.4 | -1.4 | 7.4 | -0.9 | 6.4
Nc1ccc2nc3c(=O)n(C4CCCCC4)c(=O)[nH]c3nc2c1 | 29.5 | -15.1 | -12.0 | 95.3* | 99.7* | 29.9*
NC(=O)C1CCN(Cc2ccc(OCc3ccccc3)cc2)CC1 | 27.0 | -17.4 | 8.4 | 0.5 | -9.5 | 3.1
CSc1cccc(NC(=S)N(CCCN2CCCC2)Cc2cccs2)c1 | 36.4* | -24.0 | 25.8 | 2.9 | -7.0 | -17.8
Clc1cccc(Cl)c1CSc1nnc(-c2ccncc2)s1 | 43.3* | -25.5 | 1.8 | 0.9 | 59.9* | -8.7
CCOC(=O)C1CCCN(Cc2c(C(=O)N3CCCCC3)nc3c(C)cccn23)C1 (stereo not given) | -5.3 | 4.0 | 10.8 | 4.4 | 9.5 | -17.7
SMILES | M1 antag | CHRM1 PAM | CHO-K1 Ca PAM | M1 ag parental | CHRM1 agonist | CHO-K1 Ca antag
O=C(CC[C@H]1O[C@@H](n2cnc3c(NC(=O)c4ccccc4)ncnc32)[C@H](O)[C@@H]1O)NCC1CCN(Cc2ccccc2)CC1 | 3.0 | -0.8 | -0.1 | 1.3 | -12.0 | 23.8*
O=C(O)c1cccc([N+](=O)[O-])c1C(=O)Nc1ccc2ccccc2c1 | -21.5 | 21.4 | -2.4 | -0.2 | -0.6 | -5.2
c1ccc(C(c2ccccc2)c2noc(CN3CCN(CC4CC4)CC3)n2)cc1 | 93.5* | -26.9 | 6.9 | 0.1 | -7.7 | 13.0
CN(C)c1nccc(N(Cc2ccccc2)Cc2ccccc2)c1C#N | 54.7* | -21.9 | 7.4 | 0.5 | -4.5 | -10.3
COC(=O)C(C)N(C(=O)c1ccc(C(=O)c2ccccc2)cc1)c1c(C)cccc1C (stereo not given) | 2.8 | 1.0 | 16.2 | 0.7 | -4.7 | -3.7
COc1cc(/C=C2\C(=N)N3N=C(S(C)(=O)=O)SC3=NC2=O)ccc1OC(=O)c1ccco1 | -8.5 | 5.1 | -13.2 | -0.1 | -1.5 | -8.0
COc1ccc(/C=C/C(=O)N(C)Cc2cccs2)cc1S(=O)(=O)N1CCOCC1 | 6.1 | 4.2 | 4.5 | 16.4* | -7.5 | -0.2
Cc1ccc(C(=O)CSC2=C(C#N)C(c3ccco3)C3=C(CCCC3=O)N2)cc1 (stereo not given) | -5.7 | 1.4 | 8.0 | 0.3 | -6.5 | -6.8
CCOC(=O)C1CCN(CCC(=O)Nc2cccc(Cl)c2C)CC1 | -5.3 | -7.4 | -0.2 | 2.0 | 13.0 | -12.5
COc1ccc(/C=N/NC(=O)C(=O)/C=C2\NC3(CCCC3)Cc3ccccc32)cc1 | -1.0 | 24.7* | 2.5 | 0.8 | 14.4 | 4.9
CCC(C)c1c(NS(=O)(=O)c2ccc(C)cc2)o[nH]c1=O (stereo not given) | -10.0 | 2.8 | 17.4 | 0.6 | -1.4 | -12.6
Cc1ccccc1N1C(=O)CN(Cc2sccc2C)C1=S | -4.2 | 3.1 | 4.8 | 0.2 | -3.9 | 2.7
CC(Oc1ccc(Br)cc1)C(=O)Nc1nnc(C2CC2)s1 (stereo not given) | -8.6 | 6.1 | 21.5 | 12.7 | 17.8* | -6.8
O=C(Nc1cccc(Cl)c1)c1ccccc1NC(=O)C1CCCCC1C(=O)O (stereo not given) | -2.2 | -0.8 | 9.4 | -0.4 | -3.3 | -8.0
O=C(CN1CCOCC1)Nc1cccc(C(=O)Nc2cccc(C(F)(F)F)c2)c1 | -4.8 | 5.0 | 6.0 | 1.2 | -0.7 | 0.0
S=C(NCC1CCCO1)Nc1cc(Cl)c(Cl)cc1Cl (stereo not given) | 1.9 | -1.6 | 1.5 | 2.4 | -3.3 | -16.7
CSCCC(NS(=O)(=O)c1cccc(C(F)(F)F)c1)C(=O)N(C)Cc1ccc2c(c1)OCCO2 (stereo not given) | 37.9* | -14.4 | -14.8 | 5.0 | -1.2 | 11.2
Cc1ccc(C)c(C(C)NC(=S)NCc2ccc(F)cc2)c1 (stereo not given) | 11.2 | -6.6 | 6.6 | 16.6* | 10.2 | -8.7
COc1ccc(/C=C/CN2CCC(Oc3ccc(C(=O)N4CCCCC4)cc3)CC2)cc1 | 43.7* | -20.4 | 1.8 | 3.1 | -4.5 | 0.9
O=c1nc(-c2ccccc2)c2cc(Br)ccc2[nH]1 | -7.5 | 15.1 | -2.9 | -0.4 | 4.6 | -4.2
O=C(c1ccc(Cl)cc1)C1CCCN(Cc2ccc(Oc3ncccn3)cc2)C1 (stereo not given) | 62.3* | -23.3 | -6.8 | 1.4 | -4.7 | -0.7
